According to publication PMC5540273 (PLoS ONE, 2017):

Key:
Details in all cases: concentration: 1 μM, replicates: in singlicate; n = 1
MRCKA = system: MRCKA
MRCKB = system: T1, MRCKB
T1 construct: gene CDC42BPB

MST1R = system: MST1R
MST1 = system: T2, MST1
T2 construct: gene STK4

MST2 = system: T3, MST2
T3 construct: gene STK3

MST3 = system: T4, MST3
T4 construct: gene STK24

MST4 = system: MST4
MTOR = system: MTOR
MUSK = system: MUSK
MYLK2 = system: MYLK2
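Further: KINOMEscan kinase panel screen.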

Row | Compound | %Inh (MRCKA) | %Inh (MRCKB) | %Inh (MST1R) | %Inh (MST1) | %Inh (MST2) | %Inh (MST3) | %Inh (MST4) | %Inh (MTOR) | %Inh (MUSK) | %Inh (MYLK2)
1 | COc1cc2c(Nc3cccc(NC(=O)c4ccccc4)c3)ncnc2cc1OCCCN1CCOCC1 [GSK223810] | 15% | 4% | 0% | 4% | 0% | 10% | 0% | 6% | 1% | 0%
2 | FC(F)(F)c1ccc(-c2nn3ncccc3c2-c2ccnc(Nc3cccc(C(F)(F)F)c3)n2)cc1 [GW828205] | 31% | 17% | 0% | 0% | 21% | 0% | 0% | 0% | 0% | 0%
3 | Cc1ccc(C)c(NC(=O)NCCNc2ccnc(Nc3ccc(F)cc3)n2)c1 [GSK1379878] | 12% | 0% | 7% | 0% | 0% | 0% | 0% | 2% | 0% | 0%
4 | Fc1cccc(COc2ccc(Nc3ncnc4nn5ccccc5c34)cc2Cl)c1 [GW689066] | 0% | 0% | 6% | 0% | 0% | 0% | 0% | 3% | 0% | 0%
5 | CCc1nc(-c2cccc(C)c2)c(-c2ccnc(NC(=O)c3ccccc3)c2)s1 | 0% | 0% | 32% | 11% | 12% | 8% | 9% | – | 0% | 0%
